About 7,900 targets were measured; listed, in parts, are those with a hit and a random draw of the rest. About 0.6% of all pairs of compound and target were hits.
Experiments:
Assay in all cases: log2 fold change, soluble protein after heating vs DMSO (PISA); higher = thermal stabilisation; K562 cells, 10 uM, 30 min; active = over 0.2 and 3.5 SD of the protein, either way, in both replicates (recomputed)
[1] = compound: COC1=CC=C(C=C1)CN2C=CC3=C2C=C(C=C3)C(=O)NO
Method in brief: (§1)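 K562 cells at 2×10^6 cells/mL were exposed to 10 μM compound for 30 min, then aliquots were heated for 3 min across 48°C-58°C, pooled, and extracted in PBS containing 0.5% NP-40 at 4°C. The supernatant after 21,000xg for 90 min was taken as soluble protein and measured by TMTpro 16plex LC-MS/MS with channel sums equalised. Thermal stability is reported relative to control samples, with values from duplicates. Fold changes are given on a log2 scale.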

filanesib = compound: CON(C)C(=O)N1N=C(c2cc(F)ccc2F)S[C@@]1(CCCN)c1ccccc1 [filanesib]
Method in brief: as §1

zotarolimus = compound: CO[C@H]1C[C@@H]2CC[C@@H](C)[C@@](O)(O2)C(=O)C(=O)N2CCCC[C@H]2C(=O)O[C@H]([C@H](C)C[C@@H]2CC[C@H](n3cnnn3)[C@H](OC)C2)CC(=O)[C@H](C)/C=C(\C)[C@@H](O)[C@@H](OC)C(=O)[C@H](C)C[C@H](C)/C=C/C=C/C=C/1C [zotarolimus]
Method in brief: as §1

idasanutlin = compound: COc1cc(C(=O)O)ccc1NC(=O)[C@@H]1N[C@@H](CC(C)(C)C)[C@](C#N)(c2ccc(Cl)cc2F)[C@H]1c1cccc(Cl)c1F [idasanutlin]
Method in brief: as §1

alisertib = compound: COc1cc(Nc2ncc3c(n2)-c2ccc(Cl)cc2C(c2c(F)cccc2OC)=NC3)ccc1C(=O)O [alisertib]
Method in brief: as §1

[2] = compound: COc1cc2nc(-c3cc(F)ccc3O)nc(N[C@@H]3CNC[C@H]3C(C)(C)O)c2cc1OC
Method in brief: as §1

gefitinib = compound: COc1cc2ncnc(Nc3ccc(F)c(Cl)c3)c2cc1OCCCN1CCOCC1 [gefitinib]
Method in brief: as §1

[3] = compound: COc1cccc2cc(-c3nc([C@H]4CC[C@H](C(=O)O)CC4)n4ncnc(N)c34)[nH]c12
Method in brief: as §1

lapatinib = compound: CS(=O)(=O)CCNCc1ccc(-c2ccc3ncnc(Nc4ccc(OCc5cccc(F)c5)c(Cl)c4)c3c2)o1 [lapatinib]
Method in brief: as §1

pictilisib = compound: CS(=O)(=O)N1CCN(Cc2cc3nc(-c4cccc5[nH]ncc45)nc(N4CCOCC4)c3s2)CC1 [pictilisib]
Method in brief: as §1

[4] = compound: CS(=O)(=O)c1ccc(-c2cnc(N)c(C(=O)Nc3ccccc3)n2)cc1
Method in brief: as §1

crizotinib = compound: C[C@@H](Oc1cc(-c2cnn(C3CCNCC3)c2)cnc1N)c1c(Cl)ccc(F)c1Cl [crizotinib]
Method in brief: as §1

[5] = compound: C[C@@H]1COCCN1C2=NC(=NC(=C2)C3(CC3)S(=O)(=O)C)C4=C5C=CNC5=CC=C4
Method in brief: as §1

[6] = compound: C[C@H](C1=CC=C(C=C1)C(=O)NC2=C3C=CNC3=NC=C2)N
Method in brief: as §1

duvelisib = compound: C[C@H](Nc1ncnc2nc[nH]c12)c1cc2cccc(Cl)c2c(=O)n1-c1ccccc1 [duvelisib]
Method in brief: as §1

gandotinib = compound: Cc1cc(Nc2cc(CN3CCOCC3)c3nc(C)c(Cc4ccc(Cl)cc4F)n3n2)n[nH]1 [gandotinib]
Method in brief: as §1

tozasertib = compound: Cc1cc(Nc2cc(N3CCN(C)CC3)nc(Sc3ccc(NC(=O)C4CC4)cc3)n2)n[nH]1 [tozasertib]
Method in brief: as §1

[7] = compound: Cc1cc(SCc2sc(-c3ccc(C(F)(F)F)cc3)nc2C)ccc1OCC(=O)O
Method in brief: as §1

doramapimod = compound: Cc1ccc(-n2nc(C(C)(C)C)cc2NC(=O)Nc2ccc(OCCN3CCOCC3)c3ccccc23)cc1 [doramapimod]
Method in brief: as §1

ispinesib = compound: Cc1ccc(C(=O)N(CCCN)[C@@H](c2nc3cc(Cl)ccc3c(=O)n2Cc2ccccc2)C(C)C)cc1 [ispinesib]
Method in brief: as §1

Measured: log2 fold change

TAOK3 (UniProt Q9H2K8)
Sequence of UniProt Q9H2K8 (Q9H2K8 whole entry, looked up): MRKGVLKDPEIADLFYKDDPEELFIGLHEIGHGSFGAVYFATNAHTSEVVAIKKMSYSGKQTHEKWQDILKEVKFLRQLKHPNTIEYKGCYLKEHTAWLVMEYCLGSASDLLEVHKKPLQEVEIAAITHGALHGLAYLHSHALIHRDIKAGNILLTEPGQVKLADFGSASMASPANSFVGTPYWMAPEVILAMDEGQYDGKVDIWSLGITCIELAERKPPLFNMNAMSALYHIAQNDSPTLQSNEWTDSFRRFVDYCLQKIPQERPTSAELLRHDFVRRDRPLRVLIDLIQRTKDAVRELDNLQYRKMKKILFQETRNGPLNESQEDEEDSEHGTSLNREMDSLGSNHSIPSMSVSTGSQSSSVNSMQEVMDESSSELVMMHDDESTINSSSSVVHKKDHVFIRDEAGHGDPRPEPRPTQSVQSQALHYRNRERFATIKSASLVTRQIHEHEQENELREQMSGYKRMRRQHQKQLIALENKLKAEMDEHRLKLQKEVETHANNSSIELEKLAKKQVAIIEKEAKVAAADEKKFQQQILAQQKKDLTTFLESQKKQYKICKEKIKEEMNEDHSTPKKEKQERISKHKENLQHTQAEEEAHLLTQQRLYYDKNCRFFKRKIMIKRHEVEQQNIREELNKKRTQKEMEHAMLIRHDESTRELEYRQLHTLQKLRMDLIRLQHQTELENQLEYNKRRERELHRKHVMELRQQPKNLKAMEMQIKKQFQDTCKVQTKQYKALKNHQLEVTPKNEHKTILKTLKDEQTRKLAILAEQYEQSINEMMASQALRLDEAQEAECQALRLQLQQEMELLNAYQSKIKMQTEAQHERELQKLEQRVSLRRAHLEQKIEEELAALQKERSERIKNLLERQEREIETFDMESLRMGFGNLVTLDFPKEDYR
inactive: [1] 0.047 | filanesib 0.014 | zotarolimus 0.002 | idasanutlin -0.003 | alisertib -0.038 | [2] -0.049 | gefitinib 0.001 | [3] -0.011 | lapatinib 0.061 | pictilisib -0.001 | [4] -0.051 | crizotinib -0.03 | [5] -0.008 | [6] -0.13 | duvelisib 0.014 | gandotinib -0.08 | tozasertib 0.011 | [7] 0.057 | doramapimod 0.023 | ispinesib 0.01

TBC1D5 isoform 2 (UniProt Q92609)
inactive: [1] 0.048 | filanesib -0.01 | zotarolimus 0.048 | idasanutlin -0.052 | alisertib -0.021 | [2] 0.006 | gefitinib -0.031 | [3] 0.003 | lapatinib -0.062 | pictilisib -0.091 | [4] 0 | crizotinib -0.24 | [5] -0.003 | [6] 0.084 | duvelisib -0.072 | gandotinib -0.255 | tozasertib 0.007 | [7] 0.142 | doramapimod -0.031 | ispinesib -0.268

SNW1 (UniProt Q13573)
inactive: [1] 0.014 | filanesib 0.039 | zotarolimus -0.068 | idasanutlin 0.034 | alisertib -0.08 | [2] 0.073 | gefitinib -0.068 | [3] 0 | lapatinib 0.011 | pictilisib -0.035 | [4] -0.035 | crizotinib 0.068 | [5] -0.062 | [6] 0.015 | duvelisib -0.016 | gandotinib 0.045 | tozasertib -0.015 | [7] -0.045 | doramapimod 0 | ispinesib -0.048

TBRG4 (UniProt Q969Z0)
active: crizotinib -0.676
inactive: [1] 0.062 | filanesib -0.551 | zotarolimus -0.007 | idasanutlin -0.021 | alisertib 0.032 | [2] -0.274 | gefitinib -0.121 | [3] 0.073 | lapatinib -0.051 | pictilisib -0.036 | [4] -0.041 | [5] 0.137 | [6] -0.005 | duvelisib 0.066 | gandotinib -0.364 | tozasertib 0.04 | [7] 0.174 | doramapimod -0.081 | ispinesib -0.254

TECR (UniProt Q9NZ01)
Sequence of UniProt Q9NZ01 (Q9NZ01 whole entry, looked up): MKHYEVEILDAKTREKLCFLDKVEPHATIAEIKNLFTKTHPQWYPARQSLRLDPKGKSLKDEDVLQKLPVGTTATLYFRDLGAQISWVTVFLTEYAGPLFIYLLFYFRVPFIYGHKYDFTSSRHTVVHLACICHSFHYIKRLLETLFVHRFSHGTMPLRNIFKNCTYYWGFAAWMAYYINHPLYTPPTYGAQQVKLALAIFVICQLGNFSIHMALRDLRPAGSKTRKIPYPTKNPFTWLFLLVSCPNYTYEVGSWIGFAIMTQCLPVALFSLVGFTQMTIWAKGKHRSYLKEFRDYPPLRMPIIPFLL
inactive: [1] -0.031 | filanesib -0.169 | zotarolimus -0.041 | idasanutlin -0.111 | alisertib -0.028 | [2] -0.102 | gefitinib -0.027 | [3] 0.034 | lapatinib -0.012 | pictilisib -0.102 | [4] -0.002 | crizotinib -0.247 | [5] 0.054 | [6] 0.045 | duvelisib 0.05 | tozasertib -0.031 | [7] 0.044 | doramapimod -0.095
active: gandotinib -0.344 | ispinesib -0.501

SSB (UniProt P05455)
Sequence of UniProt P05455 (P05455 whole entry, looked up): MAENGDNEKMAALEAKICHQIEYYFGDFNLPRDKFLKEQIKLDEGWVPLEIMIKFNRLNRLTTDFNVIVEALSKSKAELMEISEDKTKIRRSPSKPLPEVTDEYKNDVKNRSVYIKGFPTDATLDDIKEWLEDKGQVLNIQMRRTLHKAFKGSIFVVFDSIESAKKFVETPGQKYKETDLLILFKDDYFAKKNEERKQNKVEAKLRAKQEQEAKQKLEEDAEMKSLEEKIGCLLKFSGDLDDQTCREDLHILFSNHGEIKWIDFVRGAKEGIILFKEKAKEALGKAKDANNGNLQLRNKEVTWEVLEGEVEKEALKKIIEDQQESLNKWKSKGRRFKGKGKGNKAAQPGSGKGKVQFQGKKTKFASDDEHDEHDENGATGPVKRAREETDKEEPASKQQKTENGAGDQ
inactive: [1] -0.036 | filanesib 0.049 | zotarolimus -0.063 | idasanutlin 0 | alisertib -0.046 | [2] -0.132 | gefitinib -0.016 | [3] -0.101 | lapatinib -0.031 | pictilisib -0.042 | [4] -0.159 | crizotinib 0.022 | [5] -0.085 | [6] -0.05 | duvelisib -0.033 | gandotinib -0.103 | tozasertib 0.048 | [7] 0.003 | doramapimod 0.013 | ispinesib -0.02

TFB2M (UniProt Q9H5Q4)
Sequence of UniProt Q9H5Q4 (Q9H5Q4 whole entry, looked up): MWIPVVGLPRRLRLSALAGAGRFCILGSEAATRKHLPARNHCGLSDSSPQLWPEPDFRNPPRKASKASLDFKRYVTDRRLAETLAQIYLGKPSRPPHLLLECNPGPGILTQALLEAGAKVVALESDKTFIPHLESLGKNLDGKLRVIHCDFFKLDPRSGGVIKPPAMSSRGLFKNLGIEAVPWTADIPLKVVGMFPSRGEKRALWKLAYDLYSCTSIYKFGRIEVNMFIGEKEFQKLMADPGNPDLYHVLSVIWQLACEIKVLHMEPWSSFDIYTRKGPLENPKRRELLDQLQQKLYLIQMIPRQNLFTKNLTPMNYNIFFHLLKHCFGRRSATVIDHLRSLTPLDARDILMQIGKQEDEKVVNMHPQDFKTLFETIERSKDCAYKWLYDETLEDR
inactive: [1] -0.044 | filanesib -0.074 | zotarolimus -0.001 | idasanutlin -0.055 | alisertib 0.011 | [2] 0.006 | gefitinib 0.002 | [3] 0.037 | lapatinib -0.001 | pictilisib -0.021 | [4] -0.013 | crizotinib -0.06 | [5] 0.096 | [6] 0.025 | duvelisib 0.049 | gandotinib -0.19 | tozasertib 0.013 | [7] 0.033 | doramapimod -0.024 | ispinesib -0.044

SURF1 (UniProt Q15526)
Sequence of UniProt Q15526 (Q15526 whole entry, looked up): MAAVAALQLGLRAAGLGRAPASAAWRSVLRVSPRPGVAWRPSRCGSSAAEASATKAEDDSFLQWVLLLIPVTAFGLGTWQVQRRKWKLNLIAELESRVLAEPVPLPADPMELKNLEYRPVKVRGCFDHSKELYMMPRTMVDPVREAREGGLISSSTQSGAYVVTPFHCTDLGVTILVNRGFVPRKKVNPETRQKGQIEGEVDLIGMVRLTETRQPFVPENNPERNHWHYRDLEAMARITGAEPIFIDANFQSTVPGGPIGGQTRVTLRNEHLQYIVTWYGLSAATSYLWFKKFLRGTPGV
inactive: [1] 0.053 | filanesib -0.032 | zotarolimus -0.008 | idasanutlin 0.025 | alisertib -0.098 | [2] -0.004 | gefitinib -0.055 | [3] 0.083 | lapatinib 0.058 | pictilisib 0.051 | [4] -0.001 | crizotinib -0.008 | [5] 0.043 | [6] -0.013 | duvelisib 0 | gandotinib -0.066 | tozasertib 0.016 | [7] 0.032 | doramapimod 0.01 | ispinesib -0.181

STIM1 (UniProt Q13586)
Sequence of UniProt Q13586 (Q13586 whole entry, looked up): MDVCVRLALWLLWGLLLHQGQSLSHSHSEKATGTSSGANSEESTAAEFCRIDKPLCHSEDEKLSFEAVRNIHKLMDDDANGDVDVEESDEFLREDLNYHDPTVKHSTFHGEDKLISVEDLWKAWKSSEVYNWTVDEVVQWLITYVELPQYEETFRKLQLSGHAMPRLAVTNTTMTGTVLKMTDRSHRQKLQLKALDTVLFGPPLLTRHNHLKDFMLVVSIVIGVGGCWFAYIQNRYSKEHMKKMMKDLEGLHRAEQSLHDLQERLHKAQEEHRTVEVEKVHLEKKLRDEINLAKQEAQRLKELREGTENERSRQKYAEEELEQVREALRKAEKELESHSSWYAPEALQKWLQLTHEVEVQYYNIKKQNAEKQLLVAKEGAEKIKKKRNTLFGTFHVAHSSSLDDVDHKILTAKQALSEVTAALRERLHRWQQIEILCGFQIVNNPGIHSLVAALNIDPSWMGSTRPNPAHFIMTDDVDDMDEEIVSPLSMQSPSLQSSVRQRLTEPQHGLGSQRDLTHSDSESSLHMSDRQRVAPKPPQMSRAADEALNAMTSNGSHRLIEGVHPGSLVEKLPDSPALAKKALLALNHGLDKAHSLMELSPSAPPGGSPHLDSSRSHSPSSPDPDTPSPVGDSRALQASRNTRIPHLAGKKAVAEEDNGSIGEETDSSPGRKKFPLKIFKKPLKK
inactive: [1] 0.048 | filanesib -0.123 | zotarolimus 0.041 | idasanutlin 0.02 | alisertib -0.029 | [2] -0.218 | gefitinib 0 | [3] 0.037 | lapatinib -0.011 | pictilisib 0.036 | [4] 0.015 | crizotinib -0.07 | [5] 0.087 | [6] -0.028 | duvelisib 0.014 | gandotinib -0.008 | tozasertib -0.018 | [7] 0.057 | doramapimod 0.011 | ispinesib -0.233

SRSF7 (UniProt Q16629)
Sequence of UniProt Q16629 (Q16629 whole entry, looked up): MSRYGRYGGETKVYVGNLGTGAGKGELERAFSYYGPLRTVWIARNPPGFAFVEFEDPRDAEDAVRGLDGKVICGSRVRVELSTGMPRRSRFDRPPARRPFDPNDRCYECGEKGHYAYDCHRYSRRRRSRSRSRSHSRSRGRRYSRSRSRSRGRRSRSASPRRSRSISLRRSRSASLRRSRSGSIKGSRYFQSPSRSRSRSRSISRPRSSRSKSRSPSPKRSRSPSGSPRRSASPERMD
inactive: [1] -0.089 | filanesib 0.422 | zotarolimus -0.015 | idasanutlin 0.327 | alisertib -0.114 | [2] -0.047 | gefitinib 0.084 | [3] 0.013 | lapatinib 0.1 | pictilisib -0.003 | [4] -0.096 | crizotinib 0.008 | [5] -0.311 | [6] 0.045 | duvelisib -0.093 | gandotinib 0.319 | tozasertib -0.005 | [7] -0.025 | doramapimod 0.073 | ispinesib -0.089

SLC30A10 (UniProt Q6XR72)
inactive: [1] 0.06 | filanesib 0.032 | zotarolimus -0.02 | idasanutlin 0.005 | alisertib -0.12 | [2] 0.003 | gefitinib 0.095 | [3] 0.032 | lapatinib 0.001 | pictilisib 0.095 | [4] 0.11 | crizotinib 0.192 | [5] 0.178 | [6] -0.001 | duvelisib 0.079 | gandotinib -0.078 | tozasertib -0.062 | [7] -0.046 | doramapimod 0.035 | ispinesib 0.077

TCERG1 (UniProt O14776)
Sequence of UniProt O14776 (O14776 whole entry, looked up): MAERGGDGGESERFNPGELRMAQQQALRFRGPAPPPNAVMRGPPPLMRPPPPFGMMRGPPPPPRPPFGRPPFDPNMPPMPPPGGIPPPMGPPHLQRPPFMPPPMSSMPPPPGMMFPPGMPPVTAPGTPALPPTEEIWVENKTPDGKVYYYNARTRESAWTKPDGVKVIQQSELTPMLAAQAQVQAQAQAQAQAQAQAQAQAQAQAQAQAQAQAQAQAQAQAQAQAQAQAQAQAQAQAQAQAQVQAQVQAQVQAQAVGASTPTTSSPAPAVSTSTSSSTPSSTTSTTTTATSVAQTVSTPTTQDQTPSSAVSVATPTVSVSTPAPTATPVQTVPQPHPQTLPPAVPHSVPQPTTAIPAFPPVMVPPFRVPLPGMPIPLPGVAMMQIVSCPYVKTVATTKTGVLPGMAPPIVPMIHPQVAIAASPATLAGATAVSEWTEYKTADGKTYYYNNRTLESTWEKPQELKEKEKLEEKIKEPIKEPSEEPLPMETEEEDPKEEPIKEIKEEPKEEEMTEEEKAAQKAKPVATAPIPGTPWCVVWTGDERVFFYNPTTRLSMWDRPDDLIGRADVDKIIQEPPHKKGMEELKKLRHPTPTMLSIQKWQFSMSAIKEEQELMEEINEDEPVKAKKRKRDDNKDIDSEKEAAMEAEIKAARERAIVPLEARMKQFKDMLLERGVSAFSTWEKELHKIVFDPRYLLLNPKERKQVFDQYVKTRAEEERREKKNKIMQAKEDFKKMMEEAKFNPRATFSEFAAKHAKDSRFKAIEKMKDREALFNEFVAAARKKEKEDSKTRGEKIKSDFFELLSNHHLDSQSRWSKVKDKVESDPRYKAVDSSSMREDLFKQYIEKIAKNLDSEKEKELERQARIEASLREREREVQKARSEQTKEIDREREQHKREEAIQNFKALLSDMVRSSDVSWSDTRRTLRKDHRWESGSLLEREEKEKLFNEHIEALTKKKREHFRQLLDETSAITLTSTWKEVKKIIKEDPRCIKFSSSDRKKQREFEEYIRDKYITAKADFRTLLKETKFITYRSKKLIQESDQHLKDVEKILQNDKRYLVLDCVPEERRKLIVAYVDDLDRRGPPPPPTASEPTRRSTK
inactive: [1] 0.104 | filanesib -0.008 | zotarolimus 0.025 | idasanutlin -0.087 | alisertib 0.043 | [2] 0.054 | gefitinib 0.073 | [3] -0.003 | lapatinib -0.036 | pictilisib 0 | [4] 0.079 | crizotinib 0.073 | [5] 0.125 | [6] -0.063 | duvelisib 0.138 | gandotinib -0.057 | tozasertib 0.112 | [7] 0.179 | doramapimod -0.079 | ispinesib 0.015

STK4 (UniProt Q13043)
Sequence of UniProt Q13043 (Q13043 whole entry, looked up): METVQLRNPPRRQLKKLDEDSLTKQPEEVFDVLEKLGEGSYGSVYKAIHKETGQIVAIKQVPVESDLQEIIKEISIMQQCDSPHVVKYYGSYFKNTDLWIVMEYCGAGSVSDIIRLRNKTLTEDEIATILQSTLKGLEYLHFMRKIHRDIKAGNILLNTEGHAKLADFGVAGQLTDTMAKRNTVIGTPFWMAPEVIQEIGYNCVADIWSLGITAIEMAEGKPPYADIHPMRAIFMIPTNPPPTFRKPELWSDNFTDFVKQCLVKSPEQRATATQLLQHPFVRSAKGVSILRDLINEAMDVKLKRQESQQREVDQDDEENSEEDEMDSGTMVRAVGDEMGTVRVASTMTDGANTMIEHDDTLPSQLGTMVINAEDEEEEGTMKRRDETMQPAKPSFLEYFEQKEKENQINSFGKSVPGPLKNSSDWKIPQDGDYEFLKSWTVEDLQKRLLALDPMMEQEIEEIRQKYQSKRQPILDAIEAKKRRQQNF
inactive: [1] -0.031 | filanesib -0.034 | zotarolimus -0.025 | idasanutlin 0.01 | alisertib -0.047 | [2] 0.099 | gefitinib -0.007 | [3] 0.015 | lapatinib -0.036 | pictilisib 0.02 | [4] 0.009 | crizotinib -0.01 | [5] 0.032 | [6] 0.036 | duvelisib 0.068 | gandotinib 0.043 | tozasertib -0.021 | [7] -0.004 | doramapimod -0.008 | ispinesib -0.03

— the supplement of paper PMC10849652
